Calls of active or inactive are those of the source. Unless noted, the rule behind the calls is not given here.
Tests used:
[1] = test system: XIP peptide (Xip251-270) binding; assay: XIP fragment 251-270 binding compounds – biochemical, small-molecule microarray, fluorescence 635/667 nm, 0.1 µg/mL protein, primary screen (AID 1182); conditions: fluorescent protein binding, 635 nm, higher = more signal, called active from +8 up or from −8 down
XIP peptide (Xip251-270) = assay: compounds binding XIP fragment 251-270 – biochemical, small-molecule microarray, fluorescence 635/667 nm, 0.5 µg/mL protein, primary screen (AID 1183); conditions: fluorescence 635 nm, higher = more signal
[2] = blood-stage malaria parasite viability loss – strain 3D7, DAPI fluorescence, 100 nL, primary screen (AID 1184);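 note: parasites grown inside human red blood cells in medium with human serum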; conditions: P. falciparum 3D7 growth, 3 d, higher = more signal
[3] = biological target: Homeobox protein Hox-A13 (Mus musculus) (UniProt Q62424); assay: disruptors of Hoxa13 oligonucleotide interaction – biochemical, fluorescence polarization, labeled oligonucleotide, primary screen (AID 1185); conditions: Hoxa13:DNA binding, 15 min, higher = more signal, called active from +8 up or from −8 down
[4] = blockers of DNA damage checkpoint Chk1 activation – imaging, HeLa, hydroxyurea, phospho-Chk1 antibody, percent positive cells, primary screen (AID 1186); conditions: hydroxyurea-induced phospho-Chk1 immunofluorescence imaging, higher = more signal
[5] = blockers of DNA damage checkpoint Chk1 activation – imaging, HeLa, hydroxyurea, phospho-Chk1 nuclear intensity, primary screen (AID 1187); conditions: hydroxyurea-induced phospho-Chk1 immunofluorescence imaging, higher = more signal

Chain of Homeobox protein Hox-A13 (Mus musculus) (Q62424 whole entry, looked up): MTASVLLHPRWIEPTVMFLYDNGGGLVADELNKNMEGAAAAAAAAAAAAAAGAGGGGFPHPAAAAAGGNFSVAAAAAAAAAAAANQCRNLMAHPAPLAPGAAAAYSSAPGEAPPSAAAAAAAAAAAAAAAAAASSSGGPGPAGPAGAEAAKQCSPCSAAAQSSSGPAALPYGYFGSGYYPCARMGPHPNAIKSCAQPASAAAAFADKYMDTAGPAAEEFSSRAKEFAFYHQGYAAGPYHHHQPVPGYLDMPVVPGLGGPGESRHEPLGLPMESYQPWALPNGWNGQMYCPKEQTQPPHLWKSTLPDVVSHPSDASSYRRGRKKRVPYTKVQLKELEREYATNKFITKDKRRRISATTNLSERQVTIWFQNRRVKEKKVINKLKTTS

Compound: COCCOC(=O)N1C(=O)[C@@]2(c3cc(C#CCNC(N)=O)ccc31)[C@H](C(=O)N1CCN(c3ncccn3)CC1)[C@H]1C(=O)O[C@H](c3ccccc3)[C@H](c3ccccc3)N1[C@@H]2c1ccc(O)cc1
- composite z-score [1]: -0.417 (inactive)
- composite z-score (XIP peptide (Xip251-270)): 0.288
- z-score [2]: 0.614
- z-score [3]: -0.508 (inactive)
- z-score [4]: -0.171 (inactive)
- z-score [5]: -0.206 (inactive)

Compound: COC(=O)[C@@]1(Cc2ccc(F)cc2)[C@H]2c3cc(C(=O)N(C)C)n(Cc4cccc5ccccc45)c3C[C@H]2CN1C(=O)c1ccccc1
- composite z-score [1]: 0.0361 (inactive)
- composite z-score (XIP peptide (Xip251-270)): 0.891
- z-score [2]: -1.51
- z-score [3]: -4.81 (inactive)
- z-score [4]: 0.406 (inactive)
- z-score [5]: 0.252 (inactive)

Compound: COCCOC(=O)N1C(=O)[C@@]2(c3cc(C#CCNC(N)=O)ccc31)[C@H](c1ccccc1OCCO)N1[C@H](c3ccccc3)[C@H](c3ccccc3)OC(=O)[C@H]1[C@@H]2C(=O)N1CCCCCCC1
- composite z-score [1]: 0.564 (inactive)
- composite z-score (XIP peptide (Xip251-270)): 0.824
- z-score [2]: -2.13
- z-score [3]: 0.831 (inactive)
- z-score [4]: -0.0593 (inactive)
- z-score [5]: -0.191 (inactive)

Compound: C=CC[C@]1(C(=O)NCCN2CCOCC2)N=C(c2ccc(OCCCO)cc2)O[C@H]1c1ccccc1
- composite z-score [1]: 0.212 (inactive)
- composite z-score (XIP peptide (Xip251-270)): 0.492
- z-score [2]: -0.188
- z-score [3]: -6.22 (inactive)
- z-score [4]: -0.116 (inactive)
- z-score [5]: 0.106 (inactive)

Compound: N#Cc1ccc(NN2C(C(O)c3ccc(B(O)O)cc3)C=CC3CN(c4ccccc4)C(=O)C32)cc1 (configuration not stated)
- composite z-score [1]: -0.0004 (inactive)
- composite z-score (XIP peptide (Xip251-270)): 0.658
- z-score [2]: -0.0223
- z-score [3]: -2.55 (inactive)
- z-score [4]: -1.03 (inactive)
- z-score [5]: -0.622 (inactive)

Compound: Cc1ccc(S[C@]2(C(=O)NCCN3CCOCC3)CC(=O)N(C(C)C)[C@@H]2c2ccc(CO)cc2I)cc1
- composite z-score [1]: 0.342 (inactive)
- composite z-score (XIP peptide (Xip251-270)): 0.93
- z-score [2]: -0.191
- z-score [3]: -3.43 (inactive)
- z-score [4]: -0.395 (inactive)
- z-score [5]: -0.0483 (inactive)

Compound: COc1ccc(C(=O)Nc2cccc(CN3C(=O)[C@]4(O[C@H](CC(=O)N(CCO)Cc5ccccc5)[C@@H]([Si](C)(C)c5ccc(OC)cc5)[C@@H]4C)c4ccccc43)c2)cc1
- composite z-score [1]: 0.256 (inactive)
- composite z-score (XIP peptide (Xip251-270)): 0.572
- z-score [2]: -2.49
- z-score [3]: -0.179 (inactive)
- z-score [4]: -0.571 (inactive)
- z-score [5]: 0.0153 (inactive)

Compound: CCCCC(=C=CC[C@H](O)c1ccccc1OCCO)CCO
- composite z-score [1]: 1.47 (inactive)
- composite z-score (XIP peptide (Xip251-270)): -0.0255
- z-score [2]: -0.315
- z-score [3]: -3.54 (inactive)
- z-score [4]: 0.324 (inactive)
- z-score [5]: 0.181 (inactive)

Compound: COC(=O)[C@]1(Cc2ccccc2N=[N+]=[N-])N=C(c2ccc(OCCCO)cc2)O[C@@H]1c1ccccc1CN=[N+]=[N-]
- composite z-score [1]: 0.11 (inactive)
- composite z-score (XIP peptide (Xip251-270)): 0.729
- z-score [2]: -1.96
- z-score [3]: -1.15 (inactive)
- z-score [4]: -0.446 (inactive)
- z-score [5]: -0.437 (inactive)

Compound: CN(C)CCCC[C@@H]1NC(=O)[C@H]2C[C@@H](C(=O)NCCCCCCNC(=O)CS)[C@@H](c3cccc(OCCO)c3)N2C1=O
- composite z-score [1]: 0.305 (inactive)
- composite z-score (XIP peptide (Xip251-270)): 0.603
- z-score [2]: 0.162
- z-score [3]: -1.91 (inactive)
- z-score [4]: 0.542 (inactive)
- z-score [5]: 0.68 (inactive)

Compound: CCc1cccc(NC(=O)O[C@H]2[C@H](OC(=O)Nc3ccccc3-c3ccccc3)[C@H](OC(=O)Nc3ccccc3-c3ccccc3)[C@@H](OC)O[C@@H]2CO)c1
- composite z-score [1]: 0.187 (inactive)
- composite z-score (XIP peptide (Xip251-270)): 0.591
- z-score [2]: -2.53
- z-score [3]: -1.39 (inactive)
- z-score [4]: -0.36 (inactive)
- z-score [5]: 0.0172 (inactive)

Compound: CN1C(=O)C2C(C1=O)C1C=C(CCCO)C2C(C2CC2)N1C (configuration not stated)
- composite z-score [1]: 0.58 (inactive)
- composite z-score (XIP peptide (Xip251-270)): 0.591
- z-score [2]: 0.119
- z-score [3]: -6.6 (inactive)
- z-score [4]: -0.0182 (inactive)
- z-score [5]: 0.162 (inactive)

Compound: COC(=O)[C@@]1(Cc2ccc(F)cc2)[C@H]2c3cc(C(=O)N4CCCC4)n(CCc4c[nH]c5cc(F)ccc45)c3C[C@H]2CN1C(=O)c1ccccc1
- composite z-score [1]: 0.0421 (inactive)
- composite z-score (XIP peptide (Xip251-270)): 0.684
- z-score [2]: -1.4
- z-score [3]: -2.5 (inactive)
- z-score [4]: -0.332 (inactive)
- z-score [5]: -0.589 (inactive)

Compound: CCOC(=O)C[C@H]1[C@H](OC(=O)c2cc3ccccc3oc2=O)[C@@H](NC(=O)Cc2ccc(OC)cc2)c2cc(OCCCO)ccc2N1C(=O)Cc1ccc(OC)cc1
- composite z-score [1]: -0.0664 (inactive)
- composite z-score (XIP peptide (Xip251-270)): 0.0609
- z-score [2]: -0.912
- z-score [3]: -5.1 (inactive)
- z-score [4]: 0.212 (inactive)
- z-score [5]: 0.199 (inactive)

Compound: O=C1NC(=O)C2C1C=CC(C(O)C1CCCCC1)N2Nc1ccccn1 (configuration not stated)
- composite z-score [1]: -0.275 (inactive)
- composite z-score (XIP peptide (Xip251-270)): 0.27
- z-score [2]: 0.582
- z-score [3]: -2.17 (inactive)
- z-score [4]: 1.04 (inactive)
- z-score [5]: 1.39 (inactive)

Compound: O=C1NC(=O)C2C1C=CC(C(O)C(c1ccccc1)c1ccccc1)N2Nc1ccccn1 (configuration not stated)
- composite z-score [1]: 0.21 (inactive)
- composite z-score (XIP peptide (Xip251-270)): 0.797
- z-score [2]: -0.315
- z-score [3]: -5.58 (inactive)
- z-score [4]: -0.12 (inactive)
- z-score [5]: -0.319 (inactive)

Compound: O=C1O[C@@H](c2ccccc2)[C@@H](c2ccccc2)N2[C@@H](c3ccc(OCCO)cc3)[C@]3(C(=O)Nc4ccc(C#CC5=CCCCC5)cc43)[C@@H](C(=O)Nc3nc4ccccc4s3)[C@H]12
- composite z-score [1]: -0.487 (inactive)
- composite z-score (XIP peptide (Xip251-270)): 0.646
- z-score [2]: -1.38
- z-score [3]: -15.3 (active)
- z-score [4]: -0.176 (inactive)
- z-score [5]: -0.282 (inactive)

Reference: PubChem BioAssay
